DT40 TDP1 CPT – growth inhibition of DT40 Tdp1-/-;hTDP1 cells with camptothecin (screen for TDP1 inhibitors). chicken DT40 Tdp1-/-;hTDP1 cells + 20 nM CPT, ATP luminescence, 48 h. Potency, µM (doses to about 46.2 µM), inactives show at the highest dose activity change, negative = growth inhibition, hits mostly inhibitors. 12% of 420,000 active; also: potency is read from the fitted curve at half-maximal effect; nearly all actives have a fitted effect of over 55% in size
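Chicken DT40 Tdp1-/- cells stably complemented with human TDP1 were seeded at 400 cells/well in medium containing 20 nM camptothecin, exposed to pin-transferred compounds, and grown at 37 °C for at least 48 hr. Viability was read as ATP luminescence.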
12-LOX inh – ALOX12 (human) lipoxygenase inhibition; P18054; purified 12hLO, xylenol orange hydroperoxide absorbance; Potency, µM (series often up to 108 µM), inactives show at the top dose activity change, negative = inhibition, actives largely listed as inhibitors; 1.1% of 580,000 active; AID 1671190; also: potency is read from the fitted curve at half-maximal effect
Target sequence (P18054 whole entry, looked up): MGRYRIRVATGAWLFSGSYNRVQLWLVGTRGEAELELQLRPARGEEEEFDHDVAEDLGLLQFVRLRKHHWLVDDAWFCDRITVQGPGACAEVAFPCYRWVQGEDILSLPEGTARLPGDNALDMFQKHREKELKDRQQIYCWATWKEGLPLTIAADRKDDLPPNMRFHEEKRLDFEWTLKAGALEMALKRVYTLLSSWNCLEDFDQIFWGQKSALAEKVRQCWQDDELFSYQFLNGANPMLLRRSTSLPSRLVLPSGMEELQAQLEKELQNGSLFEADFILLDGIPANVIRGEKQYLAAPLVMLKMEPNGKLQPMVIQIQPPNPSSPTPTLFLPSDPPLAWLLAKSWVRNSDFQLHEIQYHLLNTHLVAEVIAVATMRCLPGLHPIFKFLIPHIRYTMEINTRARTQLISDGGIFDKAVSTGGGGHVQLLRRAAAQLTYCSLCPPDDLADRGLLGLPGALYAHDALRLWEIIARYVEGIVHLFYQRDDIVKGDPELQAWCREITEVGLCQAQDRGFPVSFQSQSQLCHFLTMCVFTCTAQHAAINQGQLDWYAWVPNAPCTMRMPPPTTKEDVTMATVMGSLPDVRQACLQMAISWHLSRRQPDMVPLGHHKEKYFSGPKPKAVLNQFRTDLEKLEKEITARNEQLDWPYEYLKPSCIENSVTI
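Purified human 12hLO (150 nM final) in 25 mM Hepes, 0.01% Triton X-100, pH 7.0 was preincubated 15 min at room temperature with compound. Then 40 uM arachidonic acid was added, 30 min. Hydroperoxide was read by Fe-XO absorbance ratio 573/405 nm.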
IL-1B inflam inh – blocks inflammasome-driven IL-1 beta release | THP-1 LPS/ATP IL-1B secretion, AlphaLISA, 16 h; hits give low values | activity change, % at 57.5 µM | 4.7% of 360,000 active; in the data active = activity change below about -50%; inconclusive = mostly about -30% to -49%
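THP-1 cells pretreated 1 hr with compounds (up to 57.5 uM final), then stimulated with LPS (250 ng/mL final) plus ATP (1.25 mM final); secreted IL-1B measured by AlphaLISA after 16 hr, decreased signal indicating inhibition.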
HT1080 IDH1KD tx – kills HT-1080 cells with IDH1 knockdown; Potency, µM (top dose mostly 46.1 µM), inactives show top-dose activity, negative = toxicity, actives largely listed as cytotoxic; AID 686971; 2% of 360,000 active; HT-1080 IDH1 knockdown viability, ATP luminescence, 48 h;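 also: potency is read from the fitted curve at half-maximal effect; 0% = DMSO wells and -100% = cell-free medium wells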
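CellTiter-Glo luminescence after 48 h compound exposure at 37 degrees C of IDH1-knockdown HT-1080 cells in 5% FBS RPMI. %Activity scaled between DMSO wells and cell-free media wells, with curves fitted and assigned curve classes.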
HT1080-NT tox – kills 2HG-producing HT-1080-NT fibrosarcoma cells; HT-1080-NT fibrosarcoma viability, CellTiter-Glo ATP luminescence, 48 h; Potency, µM (highest dose often 46.1 µM), for inactives: top-dose activity, negative = less viability, most hits filed as cytotoxic; 1.6% of 360,000 active;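 also: NT is the 2HG producing partner of a matched IDH1 knockdown line; potency is read from the fitted curve at half-maximal effect; 0% = DMSO-treated cells and -100% = media-only wells without cells; nearly all actives have a fitted effect of over 55% in size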
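Viability by CellTiter-Glo luminescence after 48 h compound exposure at 37C of HT-1080-NT cells (750/well, RPMI, 5% FBS). % activity scaled between DMSO wells and medium-only wells, then curve-fitted and categorized by curve class.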
TDP1 cell noCPT – qHTS for Inhibitors of human tyrosyl-DNA phosphodiesterase 1 (TDP1): qHTS in cells in absence of CPT; Potency, µM (titrated, usually from 46.2 µM), without a hit: at the highest dose activity change, negative = growth inhibition, hits mostly inhibitors; 15% of 420,000 active; AID 686978, 2013; DT40 Tdp1-/- hTDP1 cells, no CPT, ATP luminescence, 48 h; also: potency is read from the fitted curve at half-maximal effect; nearly all actives have a fitted effect of over 55% in size
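Luminescent ATP content (CellTiter-Glo) served as the growth readout. Knockout chicken DT40 cells expressing human TDP1 were exposed to compounds without camptothecin for a minimum 48 hr at 37 °C.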
* hit, by the source's call; [ ] = remark or other dose. Many of the other results were omitted from the sample, so hits are more common in it than they were. Unless noted, calls follow the shape of the dose curve; as a rule, active = well fitted curve in the direction sought with a large enough effect; inconclusive = small, poorly fitted or top-dose-only effect, or another doubt; inactive = no such curve, though single readings can be large; an effect the other way counts as inactive or inconclusive. Unless noted, % is scaled to controls: 0 for no effect and ±100 for the full control effect.

Screening COc1ccc(CNC[C@H]2COCc3nc4cc(F)ccc4n32)cn1 returned 12-LOX inh 37%[176 µM].
Screening COC(=O)c1ccc(CNc2ccc(C(C)=O)cc2)cc1 returned DT40 TDP1 CPT inconclusive, 12-LOX inh 5%, IL-1B inflam inh 0, HT1080 IDH1KD tx -7%, HT1080-NT tox 0% and TDP1 cell noCPT 15µM*.
For CC1(C)CC(=O)C2=C(C1)OC(N)=C(C#N)C2c1cn(-c2ccccc2)nc1-c1ccc(F)cc1 (stereo not drawn) the results were DT40 TDP1 CPT 15µM*, 12-LOX inh inconclusive, IL-1B inflam inh inconclusive, HT1080 IDH1KD tx inconclusive, HT1080-NT tox inconclusive and TDP1 cell noCPT inconclusive.
For CN(C)C(=O)c1ccc(OC2CCN(C(=O)c3c(F)cccc3F)CC2)nc1 the results were 12-LOX inh 31%.
COc1ccc(-c2cc(C(F)(F)F)nc(N3CCN(C)CC3)n2)cc1OC was read as DT40 TDP1 CPT inconclusive, 12-LOX inh -8%, IL-1B inflam inh 0, HT1080 IDH1KD tx inconclusive, HT1080-NT tox inconclusive and TDP1 cell noCPT 21µM*.
`CCOc1cc2c(cc1NC(=O)CCC(=O)c1ccc(C)cc1)OC(C)C2` (stereo not drawn) gave 12-LOX inh 4.5µM*.
COC(=O)c1cc(OC)c(OC)cc1NC(=O)c1ccco1 was read as DT40 TDP1 CPT inconclusive, 12-LOX inh 138%, IL-1B inflam inh -62*, HT1080 IDH1KD tx -11%, HT1080-NT tox -12% and TDP1 cell noCPT inconclusive.
For CCCCCCCCCCCCN1C/C(=C\C(=O)OCC)c2ccccc2S1(=O)=O the results were DT40 TDP1 CPT 16µM*, 12-LOX inh -8%, IL-1B inflam inh 25, HT1080 IDH1KD tx -8%, HT1080-NT tox 1% and TDP1 cell noCPT 11µM*.
Screening CCN(CC)C(=O)C1=C(C)N(Cc2ccccc2)C(=O)C(CC(=O)NCCc2ccccn2)C1 (stereo not drawn) returned DT40 TDP1 CPT -3%, 12-LOX inh -4%, IL-1B inflam inh 8, HT1080 IDH1KD tx 6%, HT1080-NT tox 7% and TDP1 cell noCPT -12%.
For Cc1cnc(C2CCNC2)n1Cc1ccccc1 (stereo not drawn) the results were 12-LOX inh 47%.
Screening Cc1cc(C(=O)NNC(=S)NC(=O)c2ccccc2)cs1 returned 12-LOX inh 28µM*.
For C[C@@H]1CN([C@@H](C)CO)S(=O)(=O)c2ccc(Br)cc2O[C@@H]1CN(C)S(=O)(=O)c1ccc(F)cc1 the results were 12-LOX inh -25%.
`CC(=O)Nc1cccc(OCCCNC(=O)c2ccc(C(C)(C)C)cc2)c1` gave DT40 TDP1 CPT inconclusive, 12-LOX inh 30%, IL-1B inflam inh 23, HT1080 IDH1KD tx 15µM*, HT1080-NT tox inconclusive and TDP1 cell noCPT inconclusive.
For O=c1[nH]c2cc3c(cc2cc1CN(Cc1cccnc1)C(=S)NCc1ccco1)OCCO3 the results were DT40 TDP1 CPT 15µM*, 12-LOX inh -5%, IL-1B inflam inh -7, HT1080 IDH1KD tx -10%, HT1080-NT tox -9% and TDP1 cell noCPT inconclusive.
Screening COc1ccc(C2CN=NC23CCc2ccccc2C3=O)cc1 (stereo not drawn) returned DT40 TDP1 CPT inconclusive, 12-LOX inh -24%, IL-1B inflam inh 87, HT1080 IDH1KD tx 16µM*, HT1080-NT tox inconclusive and TDP1 cell noCPT 23µM*.
For Cc1ccc(-c2cnc3c(c2)C(=O)N([C@H](C)CO)C[C@H](C)[C@@H](CN(C)Cc2ccccc2F)O3)cc1 the results were DT40 TDP1 CPT inconclusive, 12-LOX inh inconclusive, IL-1B inflam inh -25, HT1080 IDH1KD tx 13%, HT1080-NT tox -16% and TDP1 cell noCPT inconclusive.
Screening Cc1ccc(S(=O)(=O)N2CCC(C(=O)Nc3nc4c(s3)CCCC4)CC2)cc1C returned 12-LOX inh -24%.
COc1ccc(-c2nc3sc(CCNC(=O)c4ccco4)c(C)n3n2)cc1 was read as DT40 TDP1 CPT inconclusive, 12-LOX inh -10% and TDP1 cell noCPT 13µM*.
`Cc1ccc2[nH]c(=O)c(CN(Cc3ccccc3Cl)C(=O)N3CCOCC3)cc2c1` gave DT40 TDP1 CPT inconclusive, 12-LOX inh 0%, IL-1B inflam inh inconclusive, HT1080 IDH1KD tx -8%, HT1080-NT tox -12% and TDP1 cell noCPT 21µM*.
`c1ccc(C2=NNC(c3ccco3)=Nc3ccccc32)cc1` gave DT40 TDP1 CPT -17%, 12-LOX inh 13%, IL-1B inflam inh 0, HT1080 IDH1KD tx 2%, HT1080-NT tox -1% and TDP1 cell noCPT inconclusive.
Cn1cccc1C1C(C#N)=C(N)OC2=C1C(=O)CC(C)(C)C2 (stereo not drawn) was read as DT40 TDP1 CPT -3%, 12-LOX inh 0%, IL-1B inflam inh 10, HT1080 IDH1KD tx 2%, HT1080-NT tox 8% and TDP1 cell noCPT 1%.
For CCOc1ccc(NC(=O)C(=O)NCCN2CCN(S(=O)(=O)c3ccc(C)cc3)CC2)cc1 the results were DT40 TDP1 CPT inconclusive, 12-LOX inh -10%, IL-1B inflam inh 0, HT1080 IDH1KD tx -12%, HT1080-NT tox 2% and TDP1 cell noCPT 9.2µM*.
Screening COc1cc(CNCCO)cc(Br)c1OCc1ccccc1 returned DT40 TDP1 CPT -11%, 12-LOX inh 14%, IL-1B inflam inh -1, HT1080 IDH1KD tx -9%, HT1080-NT tox -6% and TDP1 cell noCPT -24%.
`O=c1oc2ccc(NS(=O)(=O)c3cccc4cccnc34)cc2s1` gave DT40 TDP1 CPT 21µM*, 12-LOX inh -49%, IL-1B inflam inh 0, HT1080 IDH1KD tx -13%, HT1080-NT tox -15% and TDP1 cell noCPT 23µM*.
`Cc1cc[n+](CC(=O)c2cccc([N+](=O)[O-])c2)c2ccccc12` gave DT40 TDP1 CPT 8%, 12-LOX inh inconclusive, IL-1B inflam inh -2, HT1080 IDH1KD tx -19%, HT1080-NT tox -4% and TDP1 cell noCPT -25%.
Cc1cccc(NC(=O)c2cnc3ccccc3n2)n1 was read as 12-LOX inh 1%.
`COc1ccc(-c2coc3cc(OCC(=O)NC(C)c4ccccc4)ccc3c2=O)cc1OC` (stereo not drawn) gave 12-LOX inh -11%.
For CC(C)c1ccccc1NC(=O)/C=C/c1cccs1 the results were 12-LOX inh 8%.
